From PubChem BioAssay
JMJD2A Tudor = blocks the human JMJD2A Tudor domain. hit rate 4.4% among 390,000. O75164. AID 504339. AlphaScreen JMJD2A-Tudor / H3K4me3 peptide binding. Potency, µM (top dose mostly 114 µM), without a hit: at the highest dose activity change, negative = inhibition, hits mostly inhibitors; note: potency is the fitted concentration of half-maximal effect; % is set by controls: 0 for no effect and ±100 for the full control effect; nearly all actives have a fitted effect of over 50% in size
Target sequence (O75164 whole entry, looked up, the tested form may be a part): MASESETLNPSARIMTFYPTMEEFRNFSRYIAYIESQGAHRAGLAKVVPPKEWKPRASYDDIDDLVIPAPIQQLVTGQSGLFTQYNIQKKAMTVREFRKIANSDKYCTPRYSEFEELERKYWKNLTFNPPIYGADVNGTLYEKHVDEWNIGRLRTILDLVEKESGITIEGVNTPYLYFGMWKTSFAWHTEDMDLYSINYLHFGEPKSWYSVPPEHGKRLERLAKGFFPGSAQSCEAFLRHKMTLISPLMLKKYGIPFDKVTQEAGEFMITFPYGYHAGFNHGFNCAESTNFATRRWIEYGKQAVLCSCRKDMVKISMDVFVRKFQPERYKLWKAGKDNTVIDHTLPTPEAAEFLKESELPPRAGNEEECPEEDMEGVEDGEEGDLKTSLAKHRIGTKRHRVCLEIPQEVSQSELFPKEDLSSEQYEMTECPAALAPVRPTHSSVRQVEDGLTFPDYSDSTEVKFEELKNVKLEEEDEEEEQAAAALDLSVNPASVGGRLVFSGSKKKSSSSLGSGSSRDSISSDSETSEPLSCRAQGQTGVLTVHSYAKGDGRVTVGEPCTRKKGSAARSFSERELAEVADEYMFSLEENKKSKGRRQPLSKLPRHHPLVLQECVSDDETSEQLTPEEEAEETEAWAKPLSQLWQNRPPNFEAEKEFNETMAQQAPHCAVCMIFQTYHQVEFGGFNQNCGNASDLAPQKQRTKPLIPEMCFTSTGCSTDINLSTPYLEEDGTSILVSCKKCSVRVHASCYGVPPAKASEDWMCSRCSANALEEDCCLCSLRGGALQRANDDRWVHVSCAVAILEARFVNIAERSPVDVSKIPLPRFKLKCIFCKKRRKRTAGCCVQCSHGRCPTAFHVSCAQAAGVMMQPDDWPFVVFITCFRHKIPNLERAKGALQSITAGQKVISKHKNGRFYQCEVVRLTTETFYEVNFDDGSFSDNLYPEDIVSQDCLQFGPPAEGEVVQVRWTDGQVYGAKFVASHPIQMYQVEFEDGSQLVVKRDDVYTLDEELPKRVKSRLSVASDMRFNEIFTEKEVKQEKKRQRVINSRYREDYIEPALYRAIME
TDP1 block = TDP1 (human) enzyme inhibition; hit rate 0.28% among 350,000; Potency, µM (series often up to 130 µM), for the others: top-dose activity change, negative = inhibition, actives largely listed as inhibitors; recombinant TDP1, AlphaScreen DNA substrate cleavage; note: potency is the fitted concentration of half-maximal effect; % is set by controls: 0 for no effect and ±100 for the full control effect; nearly all actives have a fitted effect of over 40% in size
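Enzyme-compound mixtures sat 15 min at room temperature, followed by a 5 min reaction with 15 nM final substrate and 10 min with AlphaScreen beads. Recombinant human Tdp1 was used at 1 nM final.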
HP1b chromo inh = blocks HP1-beta chromodomain binding to methylated histone tails. P83916. AlphaScreen HP1-beta / biotin-H3K9me3 peptide binding. AID 540317. Potency, µM (doses to about 114 µM), for the others: top-dose activity change, negative = inhibition, most hits filed as inhibitors. hit rate 0.56% among 390,000; note: potency is the fitted concentration of half-maximal effect; nearly all actives have a fitted effect of over 70% in size
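HP1-beta protein (50 nM final) preincubated 30 min at room temperature with biotinylated H3(1-18)K9me3 peptide (50 nM) in PBS pH 7.4, 0.01% Tween-20, then compound added for 30 min. AlphaScreen streptavidin donor/nickel chelate acceptor beads (10 ug/mL final), 30 min dark, luminescence read.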
CtBP-E1A inh = blocks the CtBP interaction with E1A; hit rate 0.49% among 340,000; AlphaScreen GST-E1A/His-CtBP binding, 1536-well; hits give low values; activity change, % (test concentration not listed); in the data active = activity change below about -65%; inconclusive = mostly about -30% to -63%; note: % is set by controls: 0 for no effect and ±100 for the full control effect
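AlphaScreen with 125 nM GST-E1A and 125 nM His-CtBP (5X stocks) in Tris pH 8.0, 300 mM NaCl, BSA, Tween 20, TCEP. Compounds preincubated 2 h at 37 deg C, then glutathione donor/nickel acceptor beads added for 1 h at 37 deg C in dark.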
Six1-Eya2 inh = inhibitors of human Six1/Eya2 interaction; hit rate 0.56% among 360,000; AlphaScreen GST-Six1/His-Eya2 binding, biochemical; hits give low values; activity change, % (concentration not given with the values); Q15475+O00167; in the data active = activity change below about -65%; inconclusive = mostly about -30% to -63%; note: % is set by controls: 0 for no effect and ±100 for the full control effect
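Compounds are tested against tagged Six1 and Eya2 proteins bridged by glutathione donor and nickel acceptor beads; after a one-hour incubation at 37 °C without light, AlphaScreen emission is recorded.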
BAZ2B inh = inhibitors of human BAZ2B bromodomain | hit rate 4.4% among 360,000 | Potency, µM (top dose mostly 114 µM), for inactives: top-dose activity change, negative = inhibition, actives largely listed as inhibitors | Q9UIF8 | AlphaScreen BAZ2B-H3K14Ac peptide displacement; note: potency is the fitted concentration of half-maximal effect; % is set by controls: 0 for no effect and ±100 for the full control effect; nearly all actives have a fitted effect of over 60% in size
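Multi-concentration screen (max 110 uM) measuring displacement of acetylated histone H3 peptide from BAZ2B by AlphaScreen, using 50 nM protein, 50 nM peptide and 10 ug/mL streptavidin donor plus Ni-chelate acceptor beads.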
An asterisk follows results filed as active; u = inconclusive; x = not tested or not shown; [ ] = another dose, or the depositor's remark. Rows were chosen to be rich in hits. Some 5.3% of all compounds tested hit in one or more screens of this group. Unless noted, calls come from the whole dose curve; as a rule, active = well fitted inhibition curve with a large enough effect; inconclusive = small, poorly fitted or top-dose-only effect; inactive = no such curve, though single readings can be large or run the other way.

SMILES	JMJD2A Tudor	TDP1 block	HP1b chromo inh	CtBP-E1A inh	Six1-Eya2 inh	BAZ2B inh
COCCCn1c(C23CC4CC(CC(C4)C2)C3)n[nH]c1=S	7.9µM*	x	6%	x	13	4%
c1c[nH]c(CNc2ncnc3ccc(-c4ccc5c(c4)OCO5)cc23)n1	u	-19%	x	x	x	x
N#CC1=C(N)Oc2c(oc(CO)cc2=O)C1c1ccsc1 (stereo unspecified)	-16%[57.1 µM]	0%	14%	3	-15	50µM*
Oc1c(C2=NCCNC(C(F)(F)F)=C2)ccc2ccccc12	50µM*	14%	u	u	u	25µM*
O=C(Cc1ccccc1)c1nc2ccccc2s1	u	0%	u	-15	14	71µM*
Cc1ccc(CNC(=O)C2CCN(S(=O)(=O)c3ccc4[nH]c(=O)ccc4c3)CC2)cc1	-10%	-3%	15%[57 µM]	x	x	3%
CCOc1ccc(-c2cc(NC(=O)Nc3ccc(Cl)cc3)c(C(=O)OC)s2)cc1	3%	0%	30%	x	x	-2%
COCCN1CCc2nc(SCC(=O)Nc3ccc(Br)cc3)[nH]c(=O)c2C1	2%	3%	34%	x	x	0%
C[C@H](CO)N1C[C@H](C)[C@@H](CN(C)CC2CCCCC2)Oc2c(NC(=O)Cc3ccccc3)cccc2C1=O	56µM*	3%	-4%	-7	-9	x
CCCCC1C(=O)N(c2ccccc2)N(c2ccc(O)cc2)C1=O (stereo unspecified)	56µM*	-10%[56.1 µM]	u	1	-2	5%
O=C(Oc1ccc(C(=S)N2CCOCC2)cc1)c1ccc([N+](=O)[O-])cc1	4%	x	51%	x	-83*	9%
CC1=NN(c2ccccc2)C(=O)C1N=Nc1ccc(N)cc1 (stereo unspecified)	u	13%	u	u	-71*	13µM*
CC(=O)N1CCC2(CC1)OC(=O)C(C)=C2C(=O)NCc1ccc(Cl)cc1	-23%	7%	-9%	x	x	6%
Cc1ccc(C)c2c1CCCC2=O	x	x	x	-16	-3	x
N#CCN(CC#N)C(=O)C1c2ccccc2Oc2ccccc21	40µM*	1%	14%	2	6	-7%
Cc1ccc(C(=O)Nc2cccc(C(F)(F)F)c2)cc1NC(=O)c1csc(-c2ccncc2)n1	-26%	6%	26%	-8	-3	-31%
Cc1c(NC(=O)C(C)(C)Oc2ccc(Cl)cc2)cccc1-c1nc2ccccc2o1	9%	-5%	44%	x	x	8%
C/C(=N\O)C(=O)NCCN(C)C	7.9µM*	5%	-3%	6	17	-9%
C=CCc1ccccc1OCCSc1nc(-c2ccccc2F)nc2cc(=O)[nH]n12	u	u	3%	x	x	u
NCCNc1ccc(C(=O)N2c3ccccc3Sc3ccccc32)cc1[N+](=O)[O-]	u	x	-29%	-1	-18	40µM*
O=C(c1cc(-c2ccc(Br)cc2)n[nH]1)N1CCN(S(=O)(=O)c2ccc(Br)s2)CC1	-11%	2%	25%	x	x	-2%
CCN(CC)S(=O)(=O)c1nnc(NC(=O)c2ccc(Br)cc2)s1	-27%	4%	17%	x	x	-31%
CCN1CCc2nc3sc(C(=O)N4CCc5ccccc5C4)c(N)c3cc2C1	79µM*	3%[0.0935 µM]	-19%	-11	2	u
COc1cc2[nH]c(=S)n(CCN3CCOCC3)c(=O)c2cc1OC	32µM*	7%	-1%	9	2	u
O=c1c(Cc2ccccc2)c(O)nc2n1CCS2	0%	2%	29%	3	3	10%[57.1 µM]
SMILES	JMJD2A Tudor	TDP1 block	HP1b chromo inh	CtBP-E1A inh	Six1-Eya2 inh	BAZ2B inh
C[N+](C)(C)CCCNC(=O)c1ccc(/C=N/O)nc1	4µM*	-1%	4%	u	-69*	20µM*
CC(C)C[C@@H](CC(=O)N[C@@H](CCCN)CC(=O)N[C@@H]1CCCC[C@H]1C(=O)N[C@H](CC(=O)N[C@@H](CCC(=O)O)CC(=O)O)CC(C)C)NC(=O)[C@@H]1CNCC[C@H]1N	x	4%	x	x	x	x
Cc1cc(C)n2nc(C(=O)OCC(=O)c3cc(C)n(C)c3C)nc2n1	56µM*	x	-6%	1	-18	50µM*
O=[N+]([O-])c1ccc(O)c(C=NNc2ccc(S(=O)(=O)O)cc2)c1	79µM*	x	-7%[57 µM]	-3	u	x
CCOC(=O)c1c(NC(=O)CSc2nnc(CNc3ccc(F)cc3)o2)sc(C(C)=O)c1C	-35%	6%	28%	-13	-12	50µM*
COc1ccc(N2CC(NC(=O)CCCc3ccccc3)CC2=O)cc1 (stereo unspecified)	4%	3%	37%	x	x	0%
CCOc1ccc(-c2cn3c(n2)sc2cc(C(=O)NC(C)C45CC6CC(CC(C6)C4)C5)ccc23)cc1 (stereo unspecified)	1%	-2%	68%	x	x	0%
CN(CCOc1ccccc1Cl)Cc1ccccc1	22µM*	x	u	33	-3	56µM*
O=C(NCCc1ccccc1)C1(c2cccs2)CCOCC1	-13%	3%	7%	x	x	-12%
CSc1ncc(C(=O)Nc2cccc(Cl)c2C)c(-c2ccccc2)n1	-29%	4%	20%	x	x	3%
COC(=O)c1c(C)nc2ccccc2c1C(=O)O	-12%	-14%	11%	7	6	-38%
Cc1cc(C)n(-c2nc3ccccc3nc2Nc2ccc(N(C)C)cc2)n1	11µM*	15%	8.9µM*	x	x	3.2µM*
Cc1cccc(CN2CCN(C(=O)c3cccc4ccccc34)CC2)c1	2.2µM*	x	u	-2	-20	56µM*
O=C(COC(=O)C1CCN(S(=O)(=O)c2cc([N+](=O)[O-])ccc2Cl)CC1)Nc1ncc(Cl)cc1Cl	25µM*	4%	u	u	-21	32µM*
Cc1ccccc1OCCCCCNCCO	-14%	7%	66%	-2	2	15%
O=C1CCc2cc(S(=O)(=O)Nc3cccc(C(F)(F)F)c3)ccc2N1	-10%	1%	x	x	x	x
COc1cccc(N2CCN(C(=O)CCCn3c(=O)[nH]c4ccc(Br)cc4c3=O)CC2)c1	u	12%	-16%	x	x	-32%
Cc1ccc(C(=O)N/C(=C/c2ccccc2)C(=O)NCc2ccncc2)cc1	-5%	0%	35%	5	0	0%
Cc1nn(-c2ccccc2)c(Cl)c1/C=C1\SC(=S)N(CCCCCC(=O)O)C1=O	u	10%	u	6	-7	u
COc1ccc(NCc2nnc(SCC(=O)Nc3nc(-c4ccccc4)cs3)n2-c2ccccc2)cc1	-12%[57.1 µM]	-3%	33%	-6	-1	1%
CC(C)(C)NC(=O)NC(=O)CSc1nnc(COc2ccccc2Cl)o1	-12%	0%	23%	4	3	-36%
